An excerpt weighted towards active compounds, which were near 2.5% of everything screened.
Cruzain noTriton: cruzain (T. cruzi) inhibition without detergent; P25779; purified cruzain, Z-FR-AMC fluorescence, no detergent; Potency, µM, for the others: max response, negative = inhibition, hits mostly inhibitors; 2.3% of 200,000 active; AID 1476;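 further: plate controls were enzyme without inhibitor for no effect and buffer without enzyme for full effect; nearly all actives have a fitted effect of over 40% in size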
Target sequence (P25779 123-467 limits assumed): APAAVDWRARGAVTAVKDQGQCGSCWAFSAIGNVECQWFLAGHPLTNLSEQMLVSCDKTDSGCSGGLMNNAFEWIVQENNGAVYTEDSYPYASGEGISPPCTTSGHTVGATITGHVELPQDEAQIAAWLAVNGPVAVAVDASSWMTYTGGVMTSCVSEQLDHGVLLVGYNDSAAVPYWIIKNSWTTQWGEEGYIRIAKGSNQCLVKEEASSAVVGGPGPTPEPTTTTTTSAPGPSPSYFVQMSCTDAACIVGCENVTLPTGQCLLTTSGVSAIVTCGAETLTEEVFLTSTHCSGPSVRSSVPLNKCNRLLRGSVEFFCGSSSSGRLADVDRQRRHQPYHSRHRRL
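Detergent-free condition (0.00005% Triton X-100) in acetate buffer pH 5.5 with DTT. 1.5 nM enzyme and compound were pre-mixed 15 min, then 2 uM Z-FR-AMC substrate added; reaction progress from fluorescence change between first and third reads (60 s).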
Cruzain inh Det: inhibitors of Trypanosoma cruzi cruzain with detergent; Potency, µM, inactives show max response, negative = inhibition, usual class: inhibitors; purified cruzain, Z-FR-AMC fluorescence, 0.01% Triton; P25779; 0.43% of 200,000 active; AID 1478;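 further: plate controls were neutral wells for no effect and buffer without enzyme for full effect; nearly all actives have a fitted effect of over 40% in size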
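15 min RT preincubation of 1.5 nM cruzain with compound, then 2 uM Z-FR-AMC added; kinetic AMC fluorescence, 60 s delta. Triton X-100 0.01%, pH 5.5.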
Starred values were filed as active, the others as inactive; ? = inconclusive; ! = not active in a repeat. The call rests on the fitted dose curve; in most records, active means well fitted curve in the direction sought with a large enough effect; inconclusive means small, poorly fitted or top-dose-only effect, or another doubt; inactive means no such curve, though single readings can be large; an effect the other way counts as inactive or inconclusive. Potency means the concentration at half of the fitted maximal effect.

SMILES	Cruzain noTriton	Cruzain inh Det
COc1ccc(NS(=O)(=O)c2ccc3nc(COc4ccc5ccccc5c4)[nH]c3c2)cc1	?	5.3%
CCc1nnc(SCC(=O)N(C)c2ccccc2)c2cc3sccc3n12	1.3%	-1.2%
C#CCOCCOCCOCCNc1nc(N2CCN(C(=O)[C@H]([C@@H](C)CC)n3cc(CCCN=C(N)N)nn3)CC2)nc(N2CCN(C(=O)[C@H](CCCCN)n3cc(CCCC)nn3)CC2)n1	?	25.1µM*
COc1ccc(C(=O)Nc2ccc(-c3cc4ccccc4oc3=O)c(C)c2)cc1OC	?	-2.0%
S=C(Nc1ccccc1)Nc1nc2ccccc2n1CCOc1ccc(Br)cc1	7.94µM*	2.6%
CCCCCCCC1Cc2ccccc2C(C(C(=O)OC)C(=O)OC)N1C(=O)OC (stereo not given)	?	-1.2%
COc1ccc(C(=O)COC(=O)c2ccc(NC(=O)c3ccccc3)cc2)cc1	12.6µM*	5.9%
COc1ccc(-c2ccc(NS(=O)(=O)c3cc(C)c(C)cc3C)cc2)nn1	-3.8%	-6.8%
COc1ccc2nc(N/C(N)=N/C(=S)Nc3cccc(C)c3)nc(C)c2c1	?	-9.1%
CC(C)(C)c1ccc(C(=O)Nc2ccc(NC(=O)c3ccc(Cl)c(Cl)c3)cc2)cc1	-4.7%	0.1%
Nc1c(C(=O)c2ccc(F)cc2)sc(Nc2ccccc2F)c1S(=O)(=O)c1ccc(Br)cc1	-26.5%	-1.1%
Cc1ccc(S(=O)(=O)N/N=C\c2cccnc2)cc1	-1.1%	3.2%
Fc1cccc(Nc2nc3ccccc3n3nnnc23)c1	?	-0.1%
O=C(Nc1nnc(Cc2c[nH]c3ccccc23)s1)c1ccc(Cl)cc1Cl	25.1µM*	-8.3%
COc1ccc(NC(=O)CN(c2ccc([N+](=O)[O-])cc2)S(=O)(=O)c2ccccc2)c(OC)c1	-4.7%	-4.2%
CC(C)Cc1ccc(C(C)C(=O)Nc2nccs2)cc1 (stereo not given)	25.1µM*	-4.5%
COc1ccc(C(=O)N2CCC(c3c[nH]c4ccccc34)(c3c[nH]c4ccccc34)CC2)cc1	-15.0%	-3.4%
O=C(COC(=O)CNS(=O)(=O)/C=C/c1ccccc1)NC1CCS(=O)(=O)C1 (stereo not given)	-22.5%	-26.8%
COc1ccc2cc(/C=N/NC(=O)c3ccc(CN(c4cccc(Cl)c4Cl)S(C)(=O)=O)cc3)c(Cl)nc2c1	25.1µM*	-11.8%
CC1=NN(c2ccccc2)C(=O)/C1=C\c1c(C)[nH]n(-c2ccccc2)c1=O	1.7%	0.9%
O=C(Nc1nnc(COc2ccc(F)cc2)s1)c1cccs1	25.1µM*	-1.2%
CCC(=O)Nc1ccc(/C(C)=N\NC(=O)c2ccc(C)s2)cc1	-6.0%	-5.7%
Fc1ccc2[nH]c3c(NCCN4CCOCC4)ncnc3c2c1	20µM*	?
COc1ccc(CNC(=O)c2ccc3c(c2)CCN3S(=O)(=O)c2ccc(C)cc2)cc1	-25.9%	-2.4%
Cc1cc(=O)n(Cc2cccc(F)c2)c2c1c(C)nn2-c1cccc(F)c1	-2.2%	0.3%
SMILES	Cruzain noTriton	Cruzain inh Det
CC(=O)C1=C(C)NC(SCC(=O)c2cc(Cl)ccc2Cl)=C(C#N)C1c1ccco1 (stereo not given)	25.1µM*	-17.9%
Cc1ccc(SCC(=O)Nc2ccc(N3CCN(c4ccccc4)CC3)c(F)c2)cc1	10µM*	4.2%
COc1ccc(C)cc1-n1nnc(S(=O)(=O)c2ccc(C)cc2)c1C	-3.0%	-2.9%
O=C(NCc1ccc(Cl)cc1)c1cc2ccc3cccnc3c2[nH]1	25.1µM*	-6.2%
COc1ccc2c(CNCCc3ccccc3OC)c(C(=O)O)n(Cc3ccc(F)cc3Cl)c2c1	?	-7.3%
Cc1nc(NC(=O)c2ccccc2)sc1-c1csc(N)n1	-13.5%	-8.9%
CCOc1ccc(NC(=O)c2sc3nc4c(c(-c5ccc(OC)cc5)c3c2N)C(=O)CC(C)(C)C4)cc1	-17.8%	-1.6%
COc1ccc(/C=N/NS(=O)(=O)c2ccccc2)cc1OC(=O)c1ccc(C)cc1	?	-0.4%
Cc1cc(=O)[nH]c2nnc(SCc3ccc(Cl)cc3Cl)n12	-5.4%	-0.6%
O=C(CC12CC3CC(C1)CC(CC(=O)NC1=NCCS1)(C3)C2)NC1=NCCS1	25.1µM*	-7.3%
CC(CNc1nc2ccccc2c2nc(-c3ccccc3)nn12)c1ccccc1 (stereo not given)	0.3%	5.1%
C/C(=N\Nc1nnc(-c2ccccc2)c(-c2ccccc2)n1)c1cccc([N+](=O)[O-])c1	?	-5.6%
CC(C)S(=O)(=O)c1oc(-c2ccc(F)cc2)nc1S(=O)(=O)c1ccccc1	-1.2%	-6.7%
COC(=O)c1c(NC(=O)CS(=O)(=O)c2ccc(C)cc2)sc2c1CCCC2	?	-7.7%
CC(=O)c1cccc(NC(=O)C(OC(=O)c2cccs2)c2ccccc2)c1 (stereo not given)	31.6µM*	-6.4%
COC(=O)[C@@]1(Cc2ccccc2)[C@H]2c3cc(C(=O)N4CCCC4)n(Cc4ccccc4)c3C[C@H]2CN1C(=O)c1ccccc1	?	7.0%
O=C(Nc1ccccc1)c1ccc(OC(=O)c2cc3ccccc3o2)cc1	12.6µM*	8.0%
Nn1c(SCC(=O)Nc2ccccc2F)nc2ccccc2c1=O	-4.7%	-1.6%
Cc1ccc(C(NC(=O)/C=C\c2ccc3c(c2)OCO3)C(=O)Nc2ccc3c(c2)OCO3)cc1 (stereo not given)	31.6µM*	-3.5%
COc1ccc(/C=C/C(=O)NC(=S)NNC(=O)Cc2cccs2)cc1	12.6µM*	0.2%
COc1cccc2c1Oc1ncccc1N(c1ccc(C(=O)NCc3cccc(C)c3)s1)C2	-16.2%	-3.8%
Cc1ccccc1C(=O)Nc1nnc(SCc2cc(=O)c3c(C)ccc(C)c3[nH]2)s1	-5.8%	6.9%
COc1ccc(F)cc1NC(=O)C1CCN(c2nc(-c3ccc(OC)c(OC)c3)no2)CC1	-1.4%	-3.7%
COc1cccc(-c2cc(C(=O)Nc3cc(C)on3)no2)c1	-5.4%	0.1%
O=C(Nc1cc(C(F)(F)F)ccc1Cl)C(NCc1ccccc1)c1ccccc1 (stereo not given)	1.8%	-5.4%
SMILES	Cruzain noTriton	Cruzain inh Det
COc1ccc(Oc2nc(Oc3ccc(OC)cc3)nc(Oc3ccc(OC)cc3)n2)cc1	3.16µM*	1.6%
Cn1c(C(=O)Nc2ccc3c(c2)OCCO3)cc2sccc21	?	-9.4%
Cc1ccc2c(c1)N(C(=O)N1CCC(C(=O)NCc3cccs3)CC1)CC(C)O2 (stereo not given)	7.7%	-4.2%
CCc1ccccc1NC(=O)c1cc(-c2ccc(OC)cc2)on1	-4.5%	-0.1%
COc1ccc(NC(=O)c2ccco2)cc1NC(=O)c1ccc(OC(C)C)cc1	12.8%	-8.0%
CCOC(=O)CSc1nc2c(sc3cccc(F)c32)c(=O)n1Cc1ccc(OC)cc1	11.6%	1.6%
COc1ccccc1NS(=O)(=O)c1cc(NC(=O)c2ccncc2)ccc1N1CCOCC1	?	-4.1%
Cc1nnc(OC(C)C)c2nn(-c3ccccc3F)c(C)c12	2.4%	5.1%
Cc1cc(C(=O)CSc2nnc(-c3ccc(F)cc3)o2)c(C)n1CC1CCCO1 (stereo not given)	14.8%	3.9%
CNC(=S)N1N=C(c2ccc(C)cc2)CC1c1ccc(Cl)cc1 (stereo not given)	-29.9%	-7.7%
COc1ccc(-c2cnc(C)o2)cc1S(=O)(=O)Nc1c(C)cc(C)cc1C	26.9%	-4.4%
Cc1cc(C)cc(-n2cnc3cc(C(=O)NC4CCCCCC4)ccc32)c1	5.7%	-1.1%
Cc1ccc(C)c(NC(=O)CSc2nc(-c3ccccc3)c(C#N)c(=O)[nH]2)c1	2.3%	-3.3%
Cc1ccc2nc(/C(C#N)=C/c3ccc(-c4cccc(Cl)c4)o3)[nH]c2c1	12.6µM*	?
O=c1[nH]c(=O)n(-c2ccccc2)c(O)c1/C=C1/C(c2ccccc2)=Nc2ccccc21	-11.9%	-5.3%
